In the library only some 2.9% were active in any assay of this set; here they are far more common.
ADAM10 inh – human ADAM10 inhibitors, primary screen, biochemical, QFRET, HTS; recombinant ADAM10, EDANS/DABCYL FRET peptide cleavage, 3 h; inhibition, % at 7 µM; 370,000 compounds, 0.62% hits; AID 720582, 2013;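 active = inhibition above a per-campaign cutoff equal to the mean of compounds falling between control-based bounds plus 3 SD, cut at about 20% in these data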;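 also: 0% = DMSO wells while the 100% control is not disclosed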
PLC-beta3 inh – human PLC-beta3 inhibitors, primary screen, biochemical, fluorescence; Purified PLC-beta3, fluorogenic substrate; inhibition, % at 12.2 µM; 370,000 compounds, 0.18% hits;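 also: 0% = median of compound wells on plate and 100% = full blocker control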
Target sequence (Q01970 whole entry, looked up): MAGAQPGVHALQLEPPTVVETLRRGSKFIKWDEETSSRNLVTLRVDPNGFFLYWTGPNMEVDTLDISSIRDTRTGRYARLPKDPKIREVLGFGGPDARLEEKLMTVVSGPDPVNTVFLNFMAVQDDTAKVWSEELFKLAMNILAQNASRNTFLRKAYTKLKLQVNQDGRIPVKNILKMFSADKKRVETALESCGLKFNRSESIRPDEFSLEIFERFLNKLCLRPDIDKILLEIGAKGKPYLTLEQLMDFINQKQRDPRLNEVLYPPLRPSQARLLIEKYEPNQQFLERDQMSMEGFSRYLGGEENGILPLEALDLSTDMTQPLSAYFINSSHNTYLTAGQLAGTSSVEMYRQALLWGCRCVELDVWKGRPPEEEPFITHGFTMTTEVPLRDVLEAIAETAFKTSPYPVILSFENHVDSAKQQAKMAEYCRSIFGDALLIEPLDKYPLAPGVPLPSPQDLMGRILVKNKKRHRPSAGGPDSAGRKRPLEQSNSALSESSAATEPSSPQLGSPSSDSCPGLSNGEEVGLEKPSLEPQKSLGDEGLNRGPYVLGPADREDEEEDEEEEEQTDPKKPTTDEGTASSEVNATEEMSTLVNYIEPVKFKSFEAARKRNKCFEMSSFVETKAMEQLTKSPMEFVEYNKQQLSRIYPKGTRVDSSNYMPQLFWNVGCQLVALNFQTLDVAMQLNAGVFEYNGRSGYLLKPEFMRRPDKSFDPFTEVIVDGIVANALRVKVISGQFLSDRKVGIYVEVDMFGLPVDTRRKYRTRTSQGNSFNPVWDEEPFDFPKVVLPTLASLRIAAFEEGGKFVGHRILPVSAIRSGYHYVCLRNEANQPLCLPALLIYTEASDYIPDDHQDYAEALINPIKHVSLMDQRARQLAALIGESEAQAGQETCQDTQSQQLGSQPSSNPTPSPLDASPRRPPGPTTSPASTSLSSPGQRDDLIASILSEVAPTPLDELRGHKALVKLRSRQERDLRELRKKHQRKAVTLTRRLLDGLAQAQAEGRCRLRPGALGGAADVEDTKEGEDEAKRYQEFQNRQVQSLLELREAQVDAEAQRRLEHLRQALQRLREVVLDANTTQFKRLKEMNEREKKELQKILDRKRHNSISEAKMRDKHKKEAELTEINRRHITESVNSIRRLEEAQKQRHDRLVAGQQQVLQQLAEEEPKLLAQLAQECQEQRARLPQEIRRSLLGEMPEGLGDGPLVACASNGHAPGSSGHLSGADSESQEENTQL
ADAM17 inh – ADAM17 inhibitors, primary screen, biochemical, QFRET; recombinant ADAM17, EDANS/DABCYL FRET peptide cleavage; inhibition, % at 6.95 µM; 370,000 compounds, 0.83% hits;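 active = inhibition above the mean of compounds lying between control limits plus 3 SD, set per campaign, cut at about 8.5% in these data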;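 also: 0% = DMSO-only wells as the low control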
proKLK7 act – proKLK7 zymogen activators, primary screen, biochemical, fluorescence intensity. purified proKLK7, EDANS-DABCYL substrate fluorescence; 100% is mature enzyme control, 0% vehicle. activation, % at 7 µM. 370,000 compounds, 0.9% hits. AID 652039, 2013;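 active = activation above the mean of all tested compounds plus 3 SD, computed per campaign excluding outliers beyond control limits, cut at about 13% in these data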
PLCg1 inh – PLC-gamma1 enzyme inhibitors, primary screen, biochemical, fluorescence, purified enzyme; 1-phosphatidylinositol 4,5-bisphosphate phosphodiesterase gamma-1 (Homo sapiens), P19174; fluorogenic substrate; inhibition, % at 12.2 µM; 370,000 compounds, 0.84% hits; AID 720700, 2013; in the data active = inhibition above about 9.5%
PLCg1 ctr – PLC-gamma1 enzyme inhibitors, counter-screen for PLC-beta3 inhibitor project, biochemical, fluorescence; shares compounds with PLCg1 inh; purified PLC-gamma1, fluorogenic substrate; inhibition, % at 12.3 µM; 3,300 compounds, 3.1% hits; AID 743258, 2014; in the data active = inhibition above about 9.5%
PLCb3 confirm – PLC-beta3 inhibitor confirmation, biochemical, fluorescence, purified enzyme; inhibition, % at 12.3 µM; AID 743261, 2014; shares compounds with PLCg1 inh; 3,300 compounds, 1% hits; fluorogenic substrate fluorescence
An asterisk follows results filed as active; i = inactive; / = no result given. Rule as the data show it, unless noted: active = inhibition above about 11%; inactive = the rest.

SMILES | ADAM10 inh | PLC-beta3 inh | ADAM17 inh | proKLK7 act | PLCg1 inh | PLCg1 ctr | PLCb3 confirm
CCOP(=O)(OCC)c1nc(-c2ccccc2Cl)oc1N1CCOCC1 | -23.9 | -3.2 | -7.6 | 0.2 | -4.0 | / | /
COc1cccc(NC(=O)N(Cc2cc3cc(C)cc(C)c3[nH]c2=O)CC2COCCO2)c1 (stereo not drawn) | 5.4 | 9.9 | 4.2 | -0.5 | 11.3* | -7.3 | -4.0
CCCCNC(=S)NNC(=O)c1csc(CC)c1 | -0.7 | 13.8* | -0.1 | -0.1 | -1.5 | -6.7 | 12.6*
O=C(Nc1ccccc1)OCC1CCCO1 (stereo not drawn) | -2.9 | -7.6 | -3.5 | 0.4 | -1.3 | / | /
O=C(O)c1ccc(S(=O)(=O)N2CCCc3ccccc32)cc1 | 3.6 | 0.1 | 2.8 | 0.1 | 9.9* | -4.2 | 0.7
CC(C)N(Cc1ccccc1)C(=O)CN1C(=O)NC2(CCCC2)C1=O | -5.1 | 4.9 | 4.7 | -0.1 | 10.3* | -8.3 | -3.9
CCCOc1ccccc1OCC(=O)Nc1cc(Cl)ccc1-n1cncn1 | 6.5 | 5.3 | 3.8 | -0.1 | 11.0* | -1.9 | -334.0
CCN(CC)CCCNc1oc(-c2ccc(OC)c(OC)c2)nc1C#N | i | -386.8 | -205.4 | 7.2 | -295.4 | / | /
Cc1ccc(F)cc1C(=O)N(Cc1ccccn1)CC1CCCO1 (stereo not drawn) | -4.6 | 2.6 | -1.9 | -0.3 | -0.3 | / | /
CCn1cnc2scc(-c3ccc(OC)cc3)c2c1=O | -2.8 | -13.1 | -2.8 | -0.2 | -6.3 | / | /
CCOc1ccc(C)cc1S(=O)(=O)Nc1cccnc1 | 8.4 | 4.1 | 3.9 | -1.1 | 9.8* | -20.2 | -2.4
CS(=O)(=O)N(CC(=O)Nc1ccccc1C(=O)N1CCCC1)c1ccc2c(c1)OCO2 | 4.3 | 2.6 | 8.0 | 0.1 | 9.6* | 7.5 | 0.1
N#Cc1nc(-c2ccc(F)cc2)oc1NCCN1CCOCC1 | -468.5 | -402.3 | -123.0 | 7.2 | -298.4 | / | /
Cc1ccc(CCN2CC(C(=O)NCc3cccnc3)CC2=O)cc1 (stereo not drawn) | 13.1 | 7.3 | 1.6 | 0.3 | 11.6* | -1.6 | -1.4
CS(=O)(=O)Nc1ccc(-c2cccc3nccn23)cc1 | i | -398.9 | -378.7 | -41.3 | -330.9 | / | /
O=C(O)C1C(c2ccccc2)C(C(=O)N2CCOCC2)C1c1ccccc1 (stereo not drawn) | -1.6 | 4.2 | 0.1 | 1.2 | 6.3 | / | /
CCNC(=O)C1CCCN(C(=O)c2cccc(C#N)c2)CC1 (stereo not drawn) | -6.0 | 4.3 | 1.6 | 0.1 | 2.9 | / | /
COc1ccc(N2CCN(CCCNC(=O)Cc3ccc(C(F)(F)F)cc3)CC2)cc1 | -5.8 | 0.9 | -1.7 | 0.0 | -3.0 | / | /
CS(=O)(=O)N(Cc1ccc(C(=O)NC2CCCC2)cc1)c1ccccc1 | 8.3 | 0.8 | 5.9 | -0.1 | 12.6* | -5.9 | -13.6
CCCCCCCCNC(=O)C1CSCCS(=O)(=O)N1Cc1ccc(OC)cc1 (stereo not drawn) | 5.2 | 3.8 | 5.7 | 0.0 | -1.6 | / | /
O=C(c1c(Cl)cccc1Cl)N1CCN(c2ncccn2)CC1 | -20.0 | -8.6 | -5.1 | 0.5 | -4.0 | / | /
COC(=O)[C@]12C[C@H](CC(=O)NCCC(C)C)C(=O)N(Cc3cccc4ccccc34)C1=C[C@H](C1CCCC1)O[C@@H]2C | 15.8 | 2.7 | 5.1 | -0.1 | 2.5 | / | /
O=C(c1cccc(S(=O)(=O)N2CCCCCC2)c1)N1CCN(c2ccccc2F)CC1 | 10.7 | -2.7 | -1.1 | -0.4 | 6.7 | / | /
COc1ccc(-c2csc(N(CC3CCCO3)C(=O)c3ccc(C)cc3)n2)cc1 (stereo not drawn) | 5.0 | 4.6 | 4.0 | 0.4 | 14.4* | -4.4 | -6.8
Nc1nc(=O)n([C@@H]2CS[C@H](CO)O2)cc1F | 6.7 | 13.8* | 0.2 | 0.3 | 14.2* | -0.9 | -0.9
SMILES | ADAM10 inh | PLC-beta3 inh | ADAM17 inh | proKLK7 act | PLCg1 inh | PLCg1 ctr | PLCb3 confirm
O=C1N(Cc2ccccc2)c2ccccc2OC1(F)F | -9.5 | -3.5 | -2.7 | 0.1 | -2.5 | / | /
COc1cc(N)c(Cl)cc1C(=O)N[C@H]1CCN(CCCOc2ccc(F)cc2)C[C@H]1OC | 6.8 | -1.0 | -2.8 | -0.4 | 1.5 | / | /
N#CCOc1nc(N2CCOCC2)nc(N2CCOCC2)n1 | 0.8 | -1.9 | -0.1 | 0.1 | 10.0* | -0.2 | -3.7
NC(=O)NC(=O)CN1C(=O)NC(c2ccccc2)(c2ccccc2)C1=O | -1.4 | 2.8 | 2.9 | 0.4 | 10.8* | -3.4 | -3.9
O=C(O)c1ccccc1NS(=O)(=O)c1ccc(N/N=C/c2cccc(O)c2O)c([N+](=O)[O-])c1 | 9.3 | 1.4 | 7.9 | 0.6 | 9.6* | 3.9 | 0.6
COc1ccc(/C=C/C(=O)NC(=S)Nc2ccccc2)cc1OC | -2.1 | -31.5 | -8.6 | -1.4 | -14.4 | / | /
CCOC(=O)CNC(=O)N1CCCC(CCC(=O)NCc2ccc(F)c(F)c2)C1 (stereo not drawn) | 3.8 | 1.2 | -2.0 | -0.3 | -0.8 | / | /
CC1(C)CC(=O)c2cc(OCC(=O)N3CCN(c4ccccc4F)CC3)ccc2O1 | -358.0 | -343.0 | -134.2 | 9.6 | -251.4 | / | /
CCCCCCN1CCN(C2CN(Cc3cn(Cc4cccc(Cl)c4)nn3)S(=O)(=O)C2)CC1 (stereo not drawn) | -6.1 | 2.8 | -2.8 | -0.3 | 3.3 | / | /
COc1ccccc1-c1noc2c1C(=O)N(Cc1cn(-c3ccccc3)nn1)CC2 | -1.9 | 5.0 | 7.8 | -0.2 | 0.5 | / | /
Cc1ccc(N(CC(=O)NC2CCC(C)CC2)S(=O)(=O)c2cccnc2)cc1 (stereo not drawn) | 5.7 | 12.5* | 4.2 | 0.5 | 7.5 | -7.6 | -4.0
COc1ccc(-c2n[nH]c(C)c2-c2cscn2)c(O)c1 | -4.6 | -6.0 | -1.2 | -0.6 | 2.1 | / | /
COC(=O)CC1C(=O)NCCN1C(=O)c1ccc(Cl)cc1 (stereo not drawn) | -5.7 | -6.5 | -3.8 | 0.3 | 5.9 | / | /
CCN(CC)C(=O)CSc1nc2ccccc2c(=O)n1-c1cccc(OC)c1 | 1.2 | 3.9 | -0.8 | 0.1 | 10.4* | -8.2 | -3.0

Screens as filed in PubChem BioAssay.
